According to PubChem BioAssay (EPA / NIEHS):
Activity calls are given as the source filed them. The calls were made as follows: active = hit-call score of the fitted dose curve at least 0.9, where 1 is the maximum; inactive = score below 0.9.

Legend:
[1] = ATG_CRE_CIS: Attagene CIS-FACTORIAL HepG2 Assay for human cAMP Responsive Element (CRE) binding protein 3 (AID 2282926); conditions: HepG2 CRE cis-reporter, Attagene multiplexed mRNA; actives raise or lower the signal
In short: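 Readout: fluorescently labelled reporter transcripts resolved by capillary electrophoresis after RT-PCR, taken 24 h post-dosing in transfected HepG2. Endogenous transcription factor activity drives each cis-element reporter; gain or loss of signal fitted relative to DMSO control.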

[2] = target: CCAAT/enhancer-binding protein beta (Homo sapiens) (UniProt P17676); test: ATG_C_EBP_CIS: Attagene CIS-FACTORIAL HepG2 Assay for human CCAAT/Enhancer Binding Protein (C/EBP) beta (AID 2282927); conditions: HepG2 Attagene cis-factorial transcription factor reporter; actives raise or lower the signal
CCAAT/enhancer-binding protein beta (Homo sapiens), sequence (P17676 whole entry, looked up, the tested form may be a part): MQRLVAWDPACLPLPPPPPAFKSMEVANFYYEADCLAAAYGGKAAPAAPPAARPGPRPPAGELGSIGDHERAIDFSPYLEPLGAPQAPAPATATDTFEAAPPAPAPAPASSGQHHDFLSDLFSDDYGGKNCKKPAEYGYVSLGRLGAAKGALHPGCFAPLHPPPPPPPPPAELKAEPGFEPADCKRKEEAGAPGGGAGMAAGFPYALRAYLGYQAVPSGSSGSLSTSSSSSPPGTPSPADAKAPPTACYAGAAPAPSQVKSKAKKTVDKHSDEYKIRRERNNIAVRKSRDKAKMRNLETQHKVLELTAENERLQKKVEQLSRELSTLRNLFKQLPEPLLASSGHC
In short: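 Endogenous C/EBPb-driven reporter transcripts measured in transfected human HepG2 cells at 24 h via RT-PCR and capillary electrophoresis of labelled fragments. Activity fitted in both directions relative to DMSO baseline.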

[3] = ATG_CMV_CIS: Attagene CIS-FACTORIAL HepG2 Assay for human CMV (Internal Marker) (AID 2282928); conditions: HepG2 CMV promoter reporter, transcription factor profiling; actives raise or lower the signal;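 also: endpoint acts as a background internal control marker rather than a target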
In short: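 Reporter transcripts from transfected HepG2 cells are isolated after 24 h of chemical dosing, reverse-transcribed and amplified. Fragments labeled with 6-FAM are cut with HpaI and quantified by capillary electrophoresis; DMSO defines baseline.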

[4] = ATG_DR4_LXR_CIS: Attagene CIS-FACTORIAL HepG2 Assay for human Liver X Receptor (LXR), DR4 submotif (AID 2282929); conditions: HepG2 Attagene DR4 cis-reporter, mRNA transcription; actives raise or lower the signal
In short: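 The endpoint is DR4-element-driven reporter transcripts after 24 h chemical exposure of transfected HepG2 cells. These were measured via RT-PCR and capillary electrophoresis, and gain or loss of signal was fitted relative to DMSO controls.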

[5] = target: Aryl hydrocarbon receptor (Homo sapiens) (UniProt P35869); test: ATG_Ahr_CIS: Attagene CIS-FACTORIAL HepG2 Assay for human Aryl Hydrocarbon Receptor (Ahr) (AID 2282930); conditions: HepG2 AhR cis-factorial reporter transcription; actives raise or lower the signal
Aryl hydrocarbon receptor (Homo sapiens), sequence (P35869 whole entry, looked up): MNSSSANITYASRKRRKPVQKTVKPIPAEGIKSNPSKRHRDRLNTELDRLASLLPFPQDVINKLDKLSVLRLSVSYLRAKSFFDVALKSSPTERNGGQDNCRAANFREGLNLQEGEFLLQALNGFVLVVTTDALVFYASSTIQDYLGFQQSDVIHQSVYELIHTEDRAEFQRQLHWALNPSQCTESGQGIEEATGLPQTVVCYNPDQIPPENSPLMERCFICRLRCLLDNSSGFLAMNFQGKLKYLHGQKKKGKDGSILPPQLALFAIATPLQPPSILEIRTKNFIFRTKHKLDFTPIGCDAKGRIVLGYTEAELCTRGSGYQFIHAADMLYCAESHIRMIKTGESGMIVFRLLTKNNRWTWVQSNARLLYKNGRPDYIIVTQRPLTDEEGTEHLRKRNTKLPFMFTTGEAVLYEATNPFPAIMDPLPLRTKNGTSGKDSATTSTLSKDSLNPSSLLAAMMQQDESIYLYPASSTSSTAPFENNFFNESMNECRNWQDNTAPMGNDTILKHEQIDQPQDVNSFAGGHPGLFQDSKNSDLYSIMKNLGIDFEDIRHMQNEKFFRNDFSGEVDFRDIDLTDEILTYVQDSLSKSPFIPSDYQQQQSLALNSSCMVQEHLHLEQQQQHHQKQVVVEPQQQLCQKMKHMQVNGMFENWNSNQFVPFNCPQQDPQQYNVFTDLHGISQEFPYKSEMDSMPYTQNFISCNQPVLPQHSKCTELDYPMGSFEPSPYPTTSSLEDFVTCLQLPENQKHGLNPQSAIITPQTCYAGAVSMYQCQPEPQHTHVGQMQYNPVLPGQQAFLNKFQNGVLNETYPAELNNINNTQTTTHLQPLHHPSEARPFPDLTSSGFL
In short: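 Reporter mRNA levels, quantified by RT-PCR and fluorescent capillary electrophoresis, reflect endogenous AhR transcriptional activity in HepG2 cells carrying transfected cis-promoter reporter constructs. Readout at 24 h post-dose; gain or loss fitted against DMSO baseline.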

[6] = ATG_AP_1_CIS: Attagene CIS-FACTORIAL HepG2 Assay for human Activator Protein 1 (AP-1) (AID 2282931); conditions: HepG2 Attagene cis-factorial AP-1 reporter mRNA; actives raise or lower the signal
In short: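 Readout is reporter transcript level from endogenous transcription factor activity, quantified by RT-PCR with fluorescent primer extension and capillary electrophoresis. Transiently transfected HepG2 cells, 24 h exposure. Curves fitted both directions versus DMSO.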

[7] = ATG_AP_2_CIS: Attagene CIS-FACTORIAL HepG2 Assay for human Activator Protein 2 (AP-2) (AID 2282932); conditions: HepG2 AP-2 cis-reporter, Attagene transcription factor profiling; actives raise or lower the signal
In short: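 Transiently transfected HepG2 cells are exposed to chemical for 24 h. Reporter transcripts are then measured as fluorescence following RT-PCR and capillary separation, and gain- or loss-of-signal is fitted relative to DMSO.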

[8] = ATG_BRE_CIS: Attagene CIS-FACTORIAL HepG2 Assay for human Bone Morphogenetic Protein (BMP) Response Element (BRE) (AID 2282933); conditions: HepG2 BMP response element reporter, Attagene transcription factor profiling; actives raise or lower the signal
In short: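 After a 24 h chemical treatment, transiently transfected HepG2 cells were lysed for RNA; reporter transcripts were quantified by fluorescent RT-PCR and capillary electrophoresis, normalised to DMSO.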

[9] = target: Transcription factor E2F1 (Homo sapiens) (UniProt Q01094); test: ATG_E2F_CIS: Attagene CIS-FACTORIAL HepG2 Assay for human E2F Transcription Factor 1 (AID 2282935); conditions: HepG2 Attagene cis-reporter, E2F reporter RNA transcripts; actives raise or lower the signal
Transcription factor E2F1 (Homo sapiens), sequence (Q01094 whole entry, looked up): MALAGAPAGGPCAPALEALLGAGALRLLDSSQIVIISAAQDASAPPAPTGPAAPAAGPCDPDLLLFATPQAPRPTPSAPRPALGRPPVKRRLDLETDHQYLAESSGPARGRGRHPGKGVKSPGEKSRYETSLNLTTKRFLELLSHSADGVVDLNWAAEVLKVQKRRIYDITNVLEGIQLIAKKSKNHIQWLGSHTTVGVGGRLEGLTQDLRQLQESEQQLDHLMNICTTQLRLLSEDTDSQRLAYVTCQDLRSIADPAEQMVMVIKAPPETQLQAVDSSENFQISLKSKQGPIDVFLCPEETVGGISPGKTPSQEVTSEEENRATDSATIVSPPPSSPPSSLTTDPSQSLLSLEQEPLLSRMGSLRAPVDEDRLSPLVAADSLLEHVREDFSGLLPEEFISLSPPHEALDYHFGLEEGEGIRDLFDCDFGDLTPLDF
In short: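 Fluorescent RT-PCR products, digested with HpaI for 2 h at 37 C, are separated by capillary electrophoresis. Source RNA comes from transfected HepG2 cultures treated for 24 h.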

[10] = ATG_E_Box_CIS: Attagene CIS-FACTORIAL HepG2 Assay for human Enhancer Box (E-box) (AID 2282936); conditions: HepG2 E-box cis-reporter transcription, actives raise or lower the signal
In short: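 Fluorescent reporter fragments separated by capillary electrophoresis gave the signal; mRNA came from HepG2 cells transfected with cis-element reporters and treated 24 h. Curves fitted bidirectionally relative to DMSO controls.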

[11] = ATG_M_61_CIS: Attagene CIS-FACTORIAL HepG2 Assay for M61 Transcription Factor (Internal Marker) (AID 2282937); conditions: HepG2 Attagene CIS-FACTORIAL M61 internal marker reporter; actives raise or lower the signal
In short: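 Readout is reporter mRNA by RT-PCR, fluorescent primer extension and capillary electrophoresis, with gain or loss fitted relative to DMSO. Transfected HepG2 cells carrying endogenous-TF-driven cis reporters were exposed to chemicals for 24 hours.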

[12] = ATG_M_19_CIS: Attagene CIS-FACTORIAL HepG2 Assay for M19 Transcription Factor (Internal Marker) (AID 2282939); conditions: HepG2 Attagene CIS-FACTORIAL M19 internal marker reporter; actives raise or lower the signal
In short: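 In this multiplexed cell assay, transiently transfected HepG2 reporter units report endogenous transcription-factor activity; after 24 hours of treatment, labelled reporter cDNA fragments are quantified by capillary electrophoresis and fitted bidirectionally against DMSO.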

[13] = ATG_ERE_CIS: Attagene CIS-FACTORIAL HepG2 Assay for Estrogen Response Element (ERE) (AID 2282940); conditions: HepG2 ERE cis-reporter, Attagene RNA transcript; actives raise or lower the signal
In short: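 Measuring endogenous transcription factor output, the assay doses transfected HepG2 cells for 24 hours and quantifies reporter transcripts by fluorescent RT-PCR and capillary electrophoresis, with DMSO as baseline.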

[14] = ATG_Ets_CIS: Attagene CIS-FACTORIAL HepG2 Assay for human Erythroblast Transformation Specific (ETS) (AID 2282941); conditions: HepG2 ETS cis-reporter transcription, actives raise or lower the signal
In short: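 Bidirectional fit versus DMSO of reporter mRNA signal, detected by RT-PCR and capillary electrophoresis in HepG2 cells transiently transfected with cis-element reporters and dosed 24 h.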

[15] = ATG_FoxO_CIS: Attagene CIS-FACTORIAL HepG2 Assay for human Forkhead box O (FoxO) (AID 2282943); conditions: HepG2 Attagene cis-reporter, FoxO element, mRNA; actives raise or lower the signal
In short: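 Endogenous transcription factor activity read from multiplexed cis-promoter reporter transcripts in transiently transfected HepG2, 24 h after dosing. Reporter RNA measured via RT-PCR plus capillary electrophoresis of FAM-labeled products; gain or loss relative to DMSO.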

[16] = ATG_GATA_CIS: Attagene CIS-FACTORIAL HepG2 Assay for human GATA Binding Protein (AID 2282944); conditions: HepG2 GATA cis-element reporter, Attagene multiplex mRNA; actives raise or lower the signal
In short: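 Measures endogenous transcription factor-driven reporter mRNA in HepG2 cells transiently carrying cis-regulated constructs. 24 h dosing; RNA via oligo(dT) reverse transcription, PCR, HpaI digestion, capillary electrophoresis; fitted relative to DMSO.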

[17] = ATG_GLI_CIS: Attagene CIS-FACTORIAL HepG2 Assay for human Zinc Finger Protein GLI1 (AID 2282945); conditions: HepG2, Attagene cis-factorial reporter mRNA, GLI element; actives raise or lower the signal
In short: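 Bidirectional curve fits relative to DMSO, using reporter mRNA levels from RT-PCR plus capillary electrophoresis. Cells were HepG2 transiently carrying cis-regulated reporter constructs, harvested 24 h after dosing.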

[18] = target: Hepatocyte nuclear factor 3-beta (Homo sapiens) (UniProt Q9Y261); test: ATG_FoxA2_CIS: Attagene CIS-FACTORIAL HepG2 Assay for human Forkhead box A2 (FOXA2) (AID 2282942); conditions: HepG2 cis-reporter transcription factor activity, 24 h; actives raise or lower the signal
Hepatocyte nuclear factor 3-beta (Homo sapiens), sequence (Q9Y261 whole entry, looked up): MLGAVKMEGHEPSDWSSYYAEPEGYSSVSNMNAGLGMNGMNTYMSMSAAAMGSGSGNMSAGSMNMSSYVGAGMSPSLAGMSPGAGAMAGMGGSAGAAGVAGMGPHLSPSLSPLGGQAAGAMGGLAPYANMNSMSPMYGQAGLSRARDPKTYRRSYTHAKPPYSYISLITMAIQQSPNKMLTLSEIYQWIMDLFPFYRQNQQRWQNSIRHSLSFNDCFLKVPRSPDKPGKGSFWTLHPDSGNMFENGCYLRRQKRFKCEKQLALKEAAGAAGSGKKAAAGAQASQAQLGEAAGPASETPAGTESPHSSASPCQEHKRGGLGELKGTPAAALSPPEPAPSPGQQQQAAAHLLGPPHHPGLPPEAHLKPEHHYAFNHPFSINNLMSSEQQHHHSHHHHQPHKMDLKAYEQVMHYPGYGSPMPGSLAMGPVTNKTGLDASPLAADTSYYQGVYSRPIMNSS
In short: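 Endogenous transcription factor activity is captured via cis-element-driven reporter transcripts in transfected HepG2. Total RNA taken at 24 h post-dosing; labelled RT-PCR products resolved by capillary electrophoresis. Gain or loss fitted versus DMSO.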

[19] = ATG_EGR_CIS: Attagene CIS-FACTORIAL HepG2 Assay for human Early Growth Response 1 (EGR1) (AID 2282938); conditions: HepG2 Attagene CIS-FACTORIAL EGR reporter mRNA; actives raise or lower the signal
In short: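 After 24 h compound exposure, RNA from reporter-transfected HepG2 cells was reverse-transcribed, PCR-amplified, fluorescently labelled and resolved by capillary electrophoresis. EGR1 reporter transcript changes, up or down, were fitted against DMSO, reflecting endogenous transcription-factor activity.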

Measured: AC50

O=C(O)COCCN1CCN(C(c2ccccc2)c2ccc(Cl)cc2)CC1 (stereo not drawn)
active: [13] 18.8 µM
not listed: [18] | [19]
inactive: all other assays above

O=C(O)c1ccc(C(=O)O)cc1
not listed: [13] | [19]
inactive: all other assays above

N#Cc1nc(Cl)c(Cl)c(Cl)c1Cl
active: [2] 6.82 µM | [3] 7.02 µM | [4] 3.14 µM | [6] 6.02 µM | [7] 4.74 µM | [8] 5.89 µM | [10] 5.53 µM | [19] 4.56 µM | [14] 2.25 µM | [18] 6.82 µM | [15] 5.92 µM | [16] 3.71 µM | [17] 5.39 µM
inactive: [1] | [5] | [9] | [12]

CC(=O)O[C@]1(C(C)=O)CC[C@H]2[C@@H]3C[C@H](C)C4=CC(=O)CC[C@]4(C)[C@H]3CC[C@@]21C
active: [13] 9.49 µM
not listed: [11] | [16]
inactive: all other assays above
